Results on twelve sequences are retold here after the supplement of paper PMC6555819.

Holding throughout (assay): PBM binding z-score (relative to random genomic background probes); higher = stronger binding; sequences stand for … in GC…GCGATTGACAGCGTAGAATGAAGG
Assay [1] deals with FXR:RXRa (NR concentration 270 nM, RXRa partner concentration 90 nM). In short, it runs like this:
(§1)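 On custom Agilent 4×180K arrays, double-stranded probes with 34-nt variable regions carried direct-repeat seeds, single-nucleotide variants, half-site ablations or random human genomic background. Ligand-free nuclear receptor dimers were applied for 1 h, and binding was read with antibodies against each partner (one per run). Binding z-scores come from regression-normalized fluorescence, with the random background probes as reference.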

For assay [2], the system named is LXRa:RXRa (NR concentration 270 nM, RXRa partner concentration 90 nM). In short, it runs like this: as §1
Assay [3] deals with LXRa homodimer (NR concentration 270 nM). An outline of the steps:
as §1

Assay [4] relates to LXRb:RXRa (NR concentration 270 nM, RXRa partner concentration 90 nM). An outline of the steps:
as §1

Assay [5] concerns LXRb homodimer (NR concentration 270 nM). In short, it runs like this:
as §1

For assay [6], the system named is PPARa:RXRa (NR concentration 270 nM, RXRa partner concentration 90 nM). In short, it runs like this:
as §1

Assay [7] has as its system PPARg:RXRa (NR concentration 180 nM, RXRa partner concentration 90 nM). In short, it runs like this: as §1
Assay [8] deals with PPARg:RXRa 270nM:90nM, anti-RXR (NR concentration 270 nM, RXRa partner concentration 90 nM). An outline of the steps:
as §1

Assay [9] has as its system PPARg:RXRa 30nM:10nM, anti-RXR (NR concentration 30 nM, RXRa partner concentration 10 nM). An outline of the steps:
as §1

Assay [10] relates to PPARg:RXRa 90nM:30nM, anti-RXR (NR concentration 90 nM, RXRa partner concentration 30 nM). In short, it runs like this:
as §1

With CCGACTGGGGGATAAGGTTACCATAAGCCAGCCC, the PBM binding z-score in [1] is 0.506; in assay [2] it was 2.65; in [3], -0.0985; in assay [4] it was 2.4; in assay [5] it was 2.01; in [6], 1.91. Moreover, the PBM binding z-score in [7] came to 1.43; in assay [8], 2.38; in assay [9] it was 1.06; in assay [10], 2.07.

As to CCTAGTTGGTCAAGGTCGCACACGCTATAGGTAC, the PBM binding z-score is 1.28 in [1]; 0.906 in assay [2]; 0.275 in assay [3]; 1.18 in assay [4]; -0.0478 in [5]; 1.68 in [6]. The PBM binding z-score in assay [7] turned out to be 1.15; in assay [8], 1.37; in [9] it was 0.0592; in assay [10] it was 0.958.

For the sequence CCGAGTAGGTTATGGCGCATTCAGGCAACGGTGA, the PBM binding z-score in assay [1] is -0.0642; in assay [2] it was 0.163; in assay [3] it was -0.0103; in assay [4], 0.076; in assay [5], -0.283; in assay [6] it was 0.62. In addition, the PBM binding z-score was 0.319 in assay [7], 0.503 in [8], -0.377 in assay [9] and 0.107 in assay [10].

In the case of ATCTCTAGGTAAAGTTCAATGAAAGATCGATAGA, the PBM binding z-score in [1] was found to be 2.28; in [2], 3.13; in [3] it was 2.86; in assay [4], 2.25; in assay [5], 1.31; in [6] it was 3.32. The PBM binding z-score in assay [7] amounted to 4.11; in assay [8], 5.15; in assay [9] it was 3.34; in assay [10], 4.82.

On to TCCTGTAGATCAAAGGTTAAGAAAGCCGAAGCCT, for which the PBM binding z-score in [1] is 1.59; in [2] it was 2.18; in [3], -0.208; in [4] it was 2.2; in assay [5], -0.193; in [6] it was 4.17. In addition, the PBM binding z-score is 7.57 in assay [7], 7.55 in [8], 8.09 in [9] and 8.13 in assay [10].

Consider ATACCAAGGTGTTCGTGAGGTCGTTGATACTAAC, for which the PBM binding z-score in [1] came out at 1.76; in assay [2], 2.11; in [3], 1.19; in assay [4], 1.3; in [5], 0.178; in assay [6], 1.24. Also, the PBM binding z-score in assay [7] was 0.117; in [8] it was 0.343; in assay [9], -0.0462; in [10], 0.253.

As for TCTTGTAGATCAAGCAGGTTAGGAAAGCCTGAGT, the PBM binding z-score in assay [1] is -0.176; in [2], 0.11; in assay [3], -0.571; in assay [4], -0.145; in [5], -0.701; in [6], 0.251. Besides, the PBM binding z-score was -0.615 in [7], 1 in assay [8], 2.29 in assay [9] and 1.62 in assay [10].

On to CCTTACGAGTCACTGACAGGTTATAGCATTTGGA, for which the PBM binding z-score in [1] was 0.777; in assay [2], 1.14; in assay [3], 0.907; in assay [4], 1.29; in assay [5], 0.779; in [6], 0.873. Further, the PBM binding z-score in [7] was found to be 0.529; in [8] it was 0.102; in assay [9], 0.331; in [10], 0.375.

For the sequence TTGAGTAGGTTAGTCGGGGCATTCAGCCAACATA, the PBM binding z-score in [1] was found to be 0.205; in [2], 0.325; in assay [3] it was 0.413; in assay [4] it was 0.932; in [5], 0.285; in assay [6], 1.11. In addition, the PBM binding z-score in assay [7] was determined as 0.307; in [8] it was 0.997; in assay [9], 0.398; in assay [10], 0.742.

As to GCTTACGGGTCAAAGGTAATAGCATGAATAGAAT, the PBM binding z-score was 6.06 in [1]; 4.07 in assay [2]; -0.0184 in [3]; 4.32 in assay [4]; 0.154 in assay [5]; 6.32 in [6]. Moreover, the PBM binding z-score in assay [7] came out at 9.59; in assay [8], 8.1; in assay [9], 7.14; in [10] it was 8.44.

Consider TAGCCGAGGTCATGCGGGCCAGTATAGTGTCGGC, for which the PBM binding z-score in [1] was determined as 7.46; in [2] it was 5.94; in [3], 1.69; in assay [4], 4.64; in assay [5], 1; in [6], 6.24. The PBM binding z-score in assay [7] is 6; in [8], 6.15; in [9] it was 2.74; in [10] it was 4.56.

AATACAGGGTCACTAGGCCACAGTAGGTACGAAT: the PBM binding z-score was determined as 6.38 in assay [1]; 4.76 in assay [2]; 1.17 in assay [3]; 4.02 in assay [4]; 1.04 in [5]; 6.17 in [6]. In addition, the PBM binding z-score amounted to 8.82 in assay [7], 7.43 in assay [8], 4.24 in [9] and 6.72 in assay [10].
